Measurements from PubChem BioAssay.
Entries with a potency or affinity are not part of this list. Inconclusive results are not listed. Activity calls are given as the source filed them.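 Rule for the calls, unless noted: active = a fitted half-maximal concentration no higher than twice the top valid tested dose, with signal falling as cells die; inconclusive = flat curve between -70% and -30%, or poor fit; inactive = the rest, including signal rising instead of falling.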

Columns and labels:
[1] = fungal growth arrest, C. neoformans – Alamar Blue, cherry-picks, dose response (AID 686998;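 active = falling signal with fitted half-maximal potency no higher than twice the top valid tested dose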)
[2] = C. neoformans lysis by adenylate kinase leakage – AK release luminescence, cherry-picks, dose response (AID 687000;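 active = fitted dose curve reaches 40% lysis signal rise at or below the highest valid concentration tested for that sample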;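 note: luminescent detection of adenylate kinase leaking from lysed yeast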)
[3] = viability loss in HepG2 hepatoma cells – cell-based, cherry-picks, set 2, cytotoxicity control, dose response (AID 687002;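 active = a dose-response fit showing signal loss, with half-maximal concentration no higher than twice the top tested dose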)
[4] = viability loss in HeLa cells – cell-based, ATP luminescence, cherry-pick samples, cytotoxicity control, dose response (AID 687004)

Measured: outcome

CC(C)NC(=O)N(C)C[C@H]1Oc2c(NC(=O)C3CCCCC3)cccc2C(=O)N([C@H](C)CO)C[C@H]1C
inactive: all assays above

CCC(C)(NC=O)C(=O)Nc1c(C)cccc1C (stereo not given)
inactive: all assays above

CCCNC(=O)C[C@@H]1CC[C@@H]2[C@@H](COc3ccc(NC(=O)CCC)cc3C(=O)N2C)O1
inactive: all assays above

C[C@@H]1CCCCO[C@@H](CN(C)CC2CCCCC2)[C@@H](C)CN([C@@H](C)CO)C(=O)c2cc(NS(=O)(=O)c3ccccc3)ccc2O1
inactive: all assays above

COCC(=O)N(C)C[C@@H]1Oc2ncc(C#CCC3CCCC3)cc2C(=O)N([C@H](C)CO)C[C@H]1C
inactive: all assays above

COc1ccccc1-c1ccc2c(c1)O[C@@H](CN(C)C(=O)c1cccnc1)[C@H](C)CN([C@@H](C)CO)S2(=O)=O
inactive: all assays above

O=C(NC1CCCCC1)N[C@@H]1CC[C@@H](CCNS(=O)(=O)c2ccc(Cl)cc2)O[C@H]1CO
inactive: all assays above

O=C(O)C[C@@H]1CC[C@@H]2[C@H](COC[C@H](O)CN2S(=O)(=O)c2ccc(F)cc2)O1
inactive: all assays above

Cc1ccc(NC(=O)C2(C)CCN2C(=O)CC2CC2)cc1C (stereo not given)
inactive: all assays above

CCCNC(=O)N1C[C@@H]2[C@H](c3ccccc31)[C@H](CO)N2Cc1ccc(OC)cc1
inactive: all assays above

Cc1noc(C)c1NC(=O)N(C)C[C@@H]1Oc2ccc(NC(=O)C3CC3)cc2CC(=O)N([C@H](C)CO)C[C@@H]1C
inactive: all assays above

O=C([C@H]1[C@H](CO)[C@H]2Cn3c(cccc3=O)[C@@H]1N2Cc1cccc(Cl)c1)N1CCOCC1
inactive: all assays above

CCCNC(=O)N(C)C[C@H]1Oc2ncc(C#CC3CCCCC3)cc2C(=O)N([C@@H](C)CO)C[C@@H]1C
inactive: all assays above

COc1cccc(S(=O)(=O)Nc2ccc3c(c2)[C@@H]2C[C@H](CC(=O)NC4CCCCC4)O[C@H](CO)[C@@H]2O3)c1
inactive: all assays above

CCC(C)(C(=O)NC1CCCC1)N(C(C)=O)c1ccc(C)cc1 (stereo not given)
inactive: all assays above

C[C@H](CO)N1C[C@H](C)[C@H](CN(C)C(=O)c2ccccn2)Oc2ncc(-c3ccccc3)cc2C1=O
inactive: all assays above

C[C@H]1CN([C@@H](C)CO)C(=O)c2cccc(NS(C)(=O)=O)c2O[C@@H]1CN(C)Cc1ccc(-c2ccccc2)cc1
inactive: all assays above

C[C@H](CO)N1C[C@H](C)[C@@H](CN(C)C(=O)Nc2cccc3ccccc23)Oc2c(cccc2N(C)C)C1=O
inactive: all assays above

CCCCN1CCCCC1C(=O)Nc1c(C)cccc1C (stereo not given)
inactive: all assays above

O=C(CSc1ncnc2c1cnn2-c1ccc(Cl)cc1)NCc1ccc2c(c1)OCO2
inactive: all assays above

C[C@H]1CN([C@@H](C)CO)S(=O)(=O)c2ccc(Br)cc2O[C@@H]1CN(C)S(=O)(=O)c1ccccc1F
inactive: all assays above

C[C@@H]1CCCCO[C@H](CN(C)C(=O)Nc2ccc(F)cc2)[C@H](C)CN([C@@H](C)CO)C(=O)c2cc(NS(=O)(=O)c3ccc(Cl)cc3)ccc2O1
inactive: all assays above

C[C@@H]1CCCCO[C@H](CN(C)Cc2ccncc2)[C@@H](C)CN([C@H](C)CO)C(=O)c2cc(N(C)C)ccc2O1
inactive: all assays above

COCCNC(=O)C[C@@H]1CC[C@H]2[C@@H](COC[C@H](O)CN2Cc2cccc(-c3ccncc3)c2)O1
inactive: all assays above

COc1ccccc1NC(=O)N[C@@H]1CC[C@H](CCn2cc(-c3ccccc3OC)nn2)O[C@H]1CO
inactive: all assays above

CCC(=O)N1[C@@H]2Cn3c(ccc(C4=CCCCC4)c3=O)[C@H]1[C@@H](C(=O)N[C@H](C)c1ccccc1)[C@@H]2CO
inactive: all assays above

CC(C)NC(=O)Nc1cccc2c1O[C@@H](CN(C)C(=O)Nc1ccccc1)[C@@H](C)CN([C@@H](C)CO)C2=O
inactive: all assays above

COCCNC(=O)C[C@H]1CC[C@@H]2[C@H](COC[C@H](O)CN2S(=O)(=O)c2ccccc2C)O1
inactive: all assays above

C[C@@H]1CN([C@H](C)CO)C(=O)c2cc(NS(=O)(=O)c3cn(C)cn3)ccc2O[C@H]1CN(C)C(=O)Nc1cccc2ccccc12
inactive: all assays above

COCC(=O)Nc1ccc2c(c1)C(=O)N(C)C[C@@H](OC)[C@H](C)CN(Cc1ccccc1)[C@@H](C)CO2
inactive: all assays above

C[C@H]1CN([C@@H](C)CO)C(=O)Cc2cc(NC(=O)CCCCCC(=O)Nc3ccccc3N)ccc2O[C@H]1CN(C)C(=O)Nc1ccccc1
inactive: all assays above

Cc1noc(C)c1NC(=O)N(C)C[C@H]1Oc2ccc(NS(=O)(=O)c3cn(C)cn3)cc2CC(=O)N([C@H](C)CO)C[C@H]1C
inactive: all assays above

CO[C@H]1CN(C)C(=O)c2cc(NC(=O)Nc3cccc(F)c3)ccc2OC[C@H](C)N(C)C[C@H]1C
inactive: all assays above

C[C@@H]1CN([C@@H](C)CO)C(=O)c2cc(NS(=O)(=O)c3cn(C)cn3)ccc2O[C@@H]1CN(C)C(=O)Nc1cccc2ccccc12
inactive: all assays above

Cc1cccc(C)c1NC(=O)CNC(=O)C(C)N1CCCCC1 (stereo not given)
inactive: all assays above

CC(=O)N(C)C[C@H]1Oc2cc(C#Cc3ccc(F)cc3)ccc2S(=O)(=O)N([C@H](C)CO)C[C@@H]1C
inactive: all assays above

CCNC(=O)Nc1ccc2c(c1)C(=O)N(C)[C@H]1CC[C@H](CC(=O)N[C@@H](C)c3ccccc3)O[C@H]1CO2
inactive: all assays above

N#Cc1ccc(-c2ccc3c(c2)[C@@H]2[C@@H](CCN2C(=O)Cc2ccccc2)[C@@H](CO)N3)cc1
inactive: all assays above

Cc1ccc(S(=O)(=O)Nc2ccc3c(c2)C(=O)N([C@@H](C)CO)C[C@@H](C)[C@@H](CN(C)S(=O)(=O)c2ccc(Cl)cc2)OCCCC[C@H](C)O3)cc1
inactive: all assays above

CCC(=O)N[C@H]1C=C[C@H](CC(=O)NCC2CCCCC2)O[C@@H]1CO
inactive: all assays above

O=C(C[C@H]1CC[C@H](NC(=O)Nc2ccc(C(F)(F)F)cc2)[C@H](CO)O1)NCc1cccc(F)c1
inactive: all assays above

C[C@H](CO)N1C[C@H](C)[C@@H](CN(C)Cc2cccc(C(F)(F)F)c2)OCc2cnnn2CCCC1=O
inactive: all assays above

C[C@@H]1CCCCO[C@@H](CN(C)Cc2ccncc2)[C@@H](C)CN([C@H](C)CO)C(=O)c2cc(NC(=O)c3ccncc3)ccc2O1
inactive: all assays above

C[C@@H]1CN([C@H](C)CO)C(=O)Cc2cc(NC(=O)CCCCCC(=O)Nc3ccccc3N)ccc2O[C@H]1CN(C)Cc1ccc2c(c1)OCO2
inactive: all assays above

O=C(NC(=S)Nc1ccccc1)c1cc([N+](=O)[O-])ccc1N1CCOCC1
inactive: all assays above

C[C@H](NC(=O)C[C@@H]1CC[C@@H]2[C@H](COC[C@@H](O)CN2C(=O)Nc2cccc(F)c2)O1)c1ccccc1
inactive: all assays above

C/C=C/c1ccc2c(c1)O[C@H](CN(C)S(=O)(=O)c1ccccc1)[C@H](C)CN([C@@H](C)CO)S2(=O)=O
inactive: all assays above

C[C@@H]1CCCCO[C@@H](CN(C)Cc2ccc(C(F)(F)F)cc2)[C@@H](C)CN([C@@H](C)CO)C(=O)c2cc(NS(=O)(=O)c3cn(C)cn3)ccc2O1
inactive: all assays above

C[C@H](O)C#Cc1ccc2c(c1)O[C@H](CN(C)C(=O)C1CCCCC1)[C@H](C)CN([C@@H](C)CO)S2(=O)=O
inactive: all assays above

CCNC(=O)COc1cccc(C(=O)NCc2ccccc2)c1
inactive: all assays above
